# Shown are actives, neighbours in structure and some others; about 0.4% of the full set was active somewhere.
# Rac1 mut GTP: modulators of GTP binding to human Rac1 activated mutant. AID 764. actives 0.11% (n = 190,000). percent activity (GTP binding), % at 10 µM. GST-Rac1 activated beads, fluorescent GTP binding, flow cytometry; actives lie on both sides; 100% means binding = to untreated wells. P63000;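 active = GTP binding at least 20 percentage points away from the 100% baseline, in either direction, so actives lie on both sides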
# Rac1 wt modul: modulators of human Rac1 wildtype GTP binding; P63000; GST-Rac1 beads, fluorescent GTP binding, flow cytometry; actives lie on both sides; 0 = cold GTP competed, 100 = untreated; GTP binding activity (% of control), % at 10 µM; actives 0.27% (n = 190,000);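 active = GTP binding activity at least 20 points away from the 100% control level, either lower or higher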
# HRas wt GTP: human HRas wildtype GTP binding, change in either direction; P01112; GST-Ras wt beads, Bodipy-FL-GTP binding, flow cytometry; actives lie on both sides; GTP binding activity, % at 10 µM; actives 0.14% (n = 190,000);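 active = GTP binding activity at least 20% away from the 100% baseline, either lowered as inhibitor or raised as activator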;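 note: 0% = unlabeled GTP competition control and 100% = no-compound control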
# Target sequence (P01112 whole entry, looked up): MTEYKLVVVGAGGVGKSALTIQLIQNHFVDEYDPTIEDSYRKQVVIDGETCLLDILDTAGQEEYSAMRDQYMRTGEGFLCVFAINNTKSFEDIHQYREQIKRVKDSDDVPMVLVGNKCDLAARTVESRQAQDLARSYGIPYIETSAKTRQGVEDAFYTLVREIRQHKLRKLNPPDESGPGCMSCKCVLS
# Rab2 wt GTP: changes GTP binding to wildtype dog Rab2A, up or down; P61105; GST-Rab2 wt beads, Bodipy-GTP binding, flow cytometry; GTP binding activity, % at 10 µM; actives 0.19% (n = 190,000);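 active = GTP binding activity at least 20 points away from 100%, either lowered or raised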;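 note: 0% = beads with excess unlabeled GTP and 100% = no-compound control corrected for plate trend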
# Rab7 wt GTP bind: dog Rab7 wildtype GTP binding, inhibitors and activators | GTP binding activity (percent of control), % at 10 µM | actives 0.055% (n = 190,000) | GST-Rab7 beads, fluorescent GTP binding, flow cytometry; actives lie on both sides; untreated = 100%, excess cold GTP = 0%;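 active = fluorescent GTP binding to Rab7 beads changed by at least 20 points from the 100% baseline, either direction, mostly lower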;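 note: median green fluorescence of bound Bodipy-FL-GTP per Rab7 bead population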
# Cdc42 wt: modulators (inhibitors or activators) of GTP binding to human Cdc42 wildtype. P60953. GST-Cdc42 beads, Bodipy-GTP binding, flow cytometry; actives lie on both sides. percent activity (GTP binding), % at 10 µM. actives 0.2% (n = 190,000). AID 761;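 active = percent activity GTP binding at least 20 points away from the 100% baseline, either down as inhibitor or up as activator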;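 note: median bead fluorescence of bound Bodipy-FL-GTP at 100 nM; 0% = excess unlabeled GTP control and 100% = no compound control; below 100% means less GTP binding so inhibitor and above means activator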
# Target sequence (P60953 whole entry, looked up): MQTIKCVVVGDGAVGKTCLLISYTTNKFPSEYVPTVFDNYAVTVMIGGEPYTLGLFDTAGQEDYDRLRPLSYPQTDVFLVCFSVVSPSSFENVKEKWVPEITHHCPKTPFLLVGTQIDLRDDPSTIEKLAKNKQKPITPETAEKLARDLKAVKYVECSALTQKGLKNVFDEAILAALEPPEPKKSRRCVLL
# Starred values were filed as active, the others as inactive; [ ] = dose if it differs, or a comment.
SMILES,Rac1 mut GTP,Rac1 wt modul,HRas wt GTP,Rab2 wt GTP,Rab7 wt GTP bind,Cdc42 wt
Cc1ccc(NC(=S)NNC(=O)c2cn(C)nc2C)cc1,108,134*[activator],113,114,107,118
COc1cccc(/C=C/C(=O)Nc2ccccc2N2CCOCC2)c1,50*,48*,53*,51*,23*,54*
CC1(C)Cc2c(sc(NC(=O)c3ccc(Br)o3)c2C#N)CO1,118,167*[activator],104,112,99,148*[activator]
S=C(Nc1ccccc1)N1CCn2c(nc3ccccc32)C1,93,95,95,95,102,98
O=C(NCc1ccccc1Cl)C1CCC(CNc2nc(=S)[nH]c3ccccc23)CC1 (centres undefined),92,78*,86,88,88,90
Cc1ccc(CNC(=O)CN2C(C)CCCC2C)cc1 (centres undefined),94,97,92,94,96,93
COc1ccc(-n2cccc2/C=C2/NC(=O)N(c3cccc(Cl)c3)C2=O)cc1,100,102,100,100,104,101
Cc1ccc(C(=O)c2ccccc2C(=O)OCC(=O)NC(C)(C)C)cc1,95,98,97,94,94,96
COC(=O)c1scc(C)c1N/N=C(\C)c1cc(F)c(Cl)cc1F,98,103,104,100,100,106
Cn1c(O)c(N=NC(=O)c2ccccc2O)c2ccccc21,93,96,94,92,98,93
COc1ccccc1N1CCN(C(=O)CN(c2cc(C)cc(C)c2)S(C)(=O)=O)CC1,98,101,100,98,97,98
Cc1cc(C)n(C(C)n2nc(C)cc2C)n1,99,109,101,99,98,103
Cc1cc(C)cc(C(=O)N(NC(=O)Nc2ccc(Cl)cc2)C(C)(C)C)c1,99,99,95,97,74*,101
CCn1c(NCc2cc(Br)ccc2NS(=O)(=O)c2ccc(C)cc2)nc2ccccc21,96,97,97,98,97,97
O=C(CNC(=O)Cc1ccccc1)N=Nc1c(O)n(Cc2ccc3c(c2)OCO3)c2ccccc12,88,78*,84,78*,90,90
c1ccc(CCC2CCCCN2Cc2cn[nH]c2-c2cc3ccccc3o2)nc1 (centres undefined),95,99,99,100,105,97
CC1(CC(=O)N/N=C/c2cc3c(cc2Br)OCO3)OCCO1,100,101,98,98,94,99
CCOc1cc(/C=C(/C#N)c2nc3ccccc3[nH]2)ccc1OCc1ccc(C(=O)O)o1,86,85,76*,74*,92,77*
O=C(C#Cc1ccccc1)c1ccc([N+](=O)[O-])cc1,77*,90,86,86,94,82
CC/C(O)=C(/C#N)c1nnc2n1CCCCC2,100,104,101,102,102,103
CN1/C(=C\C=C(/C#N)C(=O)Nc2ccc(Cl)cc2)C(C)(C)c2ccccc21,116,116,105,133*[activator],118,106
COc1cccc(/C=N/n2c(N)c(S(=O)(=O)c3cccs3)c3nc4ccccc4nc32)c1OC,89,88,84,85,91,81
CC(C)CCNC(=O)CCCCn1c(=O)[nH]c2ccsc2c1=O,97,101,97,96,95,97
O=C(Nc1nc2ccccc2[nH]1)c1ccc(F)cc1,103,103,101,101,97,103
Cc1ccc(/C=C/C(=O)OCC(=O)NC(C)C)o1,94,99,98,98,100,99
SMILES,Rac1 mut GTP,Rac1 wt modul,HRas wt GTP,Rab2 wt GTP,Rab7 wt GTP bind,Cdc42 wt
COc1cccc2c(SCC(=O)N/N=C/c3ccc(O)c(O)c3)cc(C)nc12,84,65*,79*,75*,89,71*
O=C(O)c1cccnc1SCc1ccccc1Cl,121*[activator],131*[activator],116,118,115,122*[activator]
COc1cc2ncnc(NCc3cccs3)c2cc1OC,94,91,98,98,109,95
C/C(CCC(=O)OC[C@H]1O[C@H](C#Cc2ccccc2)C=C[C@@H]1Oc1ccc(C)cc1)=N\O[C@@H](C)CN1CCCCc2nc(C)c(C)cc21,97,104,101,101,100,102
O=c1c2c(-c3ccccc3)csc2nc2c3ccccc3c(NCCN3CCOCC3)nn12,82,55*,65*,65*,70*,69*
COc1ccccc1N1CCN(c2ccc([N+](=O)[O-])cc2Cl)CC1,104,110,103,105,102,102
COc1cc(/C=C(/C#N)c2nc3ccccc3[nH]2)ccc1OCc1ccc(C(=O)O)o1,87,85,78*,77*,94,78*
Cc1cc(C)cc(OCC(=O)Nc2nonc2NC(=O)COc2cc(C)cc(C)c2)c1,95,97,94,95,95,96
COc1ccc(CNc2nc3c(c(=O)n(Cc4ccc(Cl)cc4)c(=O)n3C)n2C)cc1,80,83,82,78*,85,79*
NC(=S)N=Nc1c(O)[nH]c2c(Br)cc(Br)cc12,84,71*,75*,74*,93,75*
Cc1ccc([N+](=O)[O-])cc1NC(=O)C(Sc1ccccc1)c1ccccc1 (centres undefined),101,101,97,96,96,101
Cc1ccc(NC(=S)NNC(=O)c2c(Cl)c(C)nn2C)cc1,97,100,99,99,96,100
CCOc1cc(/C=N/NC(=O)c2cc(-c3cccnc3)nc3ccccc23)ccc1O,88,78*,86,83,99,83
O=c1c2ccccc2nc2c3ccccc3c(NCc3ccco3)nn12,81,77*,68*,66*,88,67*
CCC1SC(CC)C(=O)N(CC(=O)Nc2ccc3c(c2)OCO3)C1=O (centres undefined),100,104,99,99,104,101
CC(=O)Nc1ccc(Nc2ccc3c4c(cc(=O)n3C)-c3ccccc3C(=O)c24)cc1,87,77*,86,85,93,88
NS(=O)(=O)c1ccc(Nc2nc(-c3ccc(O)cc3O)cs2)cc1,86,78*,78*,77*,87,77*
COc1ccc(C2NC(c3ccc(OC)cc3OC)C(C)C(=O)C2C)c(OC)c1 (centres undefined),96,101,99,97,104,97
O=C(c1nnsc1S(=O)(=O)c1ccc(Cl)cc1)N1CCOCC1,120*[activator],106,102,106,107,105
COc1ccc(S(=O)(=O)Cc2ccc(C(=O)N3CCN(c4ccc(Cl)cc4)CC3)o2)cc1,101,108,104,105,102,102
O=C(CN1CCCCC1)N1CCCc2ccccc21,101,106,103,102,100,104
